# Test results from ChEMBL document CHEMBL3988442, “University of Dundee, Small-Polar-MMV Screening Library” (2021).
# The campaign covered roughly 48,000 compounds. About 13,000 (27%) showed an effect of 50% or more. Some of the results follow.
# System: Wolbachia pipientis
# Test: Anti-Wolbachia Cell-Based Screen
# Format: functional
# Set-up: scale not given: in the data most compounds retested in dose-response had high values
# Conditions: 5 µM
row,SMILES,Percent Effect [%]
1,C1CCC(c2nc3c(c(N4CC(N5CCOCC5)C4)n2)CCNCC3)C1,-4.65
2,c1cc(-c2ccc(CN3CCCC4(CCNC4)C3)s2)[nH]n1 (centres undefined),24.12
3,Cc1nccn1C1CCCN(C(=O)c2cccc(S(C)(=O)=O)c2)C1 (centres undefined),94.78
4,CN(C)c1ccc(C(=O)NCC2(c3ccccc3)CCOCC2)cc1,9.489
5,COCC1CN(c2ccc(C)nn2)Cc2cnn(C)c21.O=C(O)C(F)(F)F.O=C(O)C(F)(F)F (centres undefined),88.37
6,Cc1cnn(CCC(=O)NCc2ccc(N(C)C)c(C)c2)c1,4.786
7,CCn1ncc2c1NC(=O)CC2c1cnc(-c2ccccn2)nc1 (centres undefined),-2.059
8,O=C(NC1CCCC1)[C@@H]1C[C@@H]2CCN(Cc3ccoc3)C[C@H]2O1.O=C(O)C(F)(F)F,111.5
9,CN1CCCCC[C@@H]2[C@@H]1[C@H](c1ccccc1)CN2C(=O)c1ccccn1,114.6
10,CC(=O)Nc1ccc2nc(-c3nccn3CC(C)(C)CO)ccc2c1,3.908
11,Cc1nc(N(C)C2CCCCC2)ncc1C(C)NC(=O)c1cscn1 (centres undefined),-3.92
12,Cc1csc2c(C3CCN(CCOc4ccccc4F)CC3)nc(C)n12,93.69
13,CS(=O)(=O)N1CCN(Cc2cccs2)CC(C(N)=O)C1 (centres undefined),99.35
14,Cc1nnc(SCc2ccccn2)s1,113.6
15,Cc1ccc(CN(Cc2cccnc2)C2CC(C)(C)NC(C)(C)C2)s1.O=C(O)CC(O)(CC(=O)O)C(=O)O,9.465
16,Cc1nc(CN2CCC(C(=O)O)(n3ccc(C(C)C)n3)CC2)co1,99.57
17,CCc1nc(CN2CCOC(Cn3nc(C)cc3C)C2)no1 (centres undefined),85.61
18,Cc1cc(C)n(CCNCc2cc(-c3ccccc3)c[nH]c2=O)n1,81.59
19,COc1c(Br)cccc1CCNC(=O)c1ncoc1C,-6.421
20,Cc1ccc(-c2nc(CN3CCCC3Cn3cc(C)cn3)no2)cc1 (centres undefined),3.147
21,Cc1ccc(C(CNCc2ccc(C#N)cc2)N2CCOCC2)s1 (centres undefined),1.867
22,COCC(C)N1CCc2onc(-c3ccc(C(F)(F)F)cc3)c2C1 (centres undefined),-24.24

row,SMILES,Percent Effect [%]
1,CCC(CC)(CNC(=O)OC(C)(C)C)NC(=O)C1CCOCC1,5.998
2,CCSc1ccc(NC(=O)NC(C)c2c(C)nn(C)c2C)cn1 (centres undefined),-34.73
3,CNC(=O)c1ccc(NC(=O)NC(C)c2cc(C)oc2C)c(C)c1 (centres undefined),-1.593
4,Cc1ccc(C2CN(Cc3cnc(-c4cccnc4)s3)CCO2)o1 (centres undefined),6.287
5,O=C1CN(C(=O)c2cccc(C(F)(F)F)c2)CC(O)CN1CC1CC1 (centres undefined),100.3
6,CCc1nccc(CN2CCC(CNC(=O)Nc3ccccc3)C2)n1 (centres undefined),-10.66
7,O=C(CSCC1CC1)N1CCCC(c2nccn2Cc2ccccn2)C1 (centres undefined),-4.276
8,CCc1nc(C2CCCN(C(=O)c3ccc(Cl)cc3)C2)no1 (centres undefined),149.4
9,COc1ccc(NC(=O)N2CCC3(CC2)NC(=O)CC3C(=O)O)cc1Cl (centres undefined),-5.291
10,CCCC(=O)N1CCC(Nc2ncc(Br)cn2)CC1,-8.622
11,O=C1CC2(CCCCC2)C(=O)N1CC(O)COCc1ccccc1F (centres undefined),-27.41
12,CC(C)(Oc1ccc(C(N)=O)cc1)C(=O)N(CCC#N)C1CC1,118.6
13,COc1cc(CNc2cnn(C(C)(C)C)c(=O)c2Cl)ccn1,-46.44
14,O=C(CCNC(=O)NC1CCN(C2CC2)CC1)NCc1ccccc1,-15.75
15,CC(=O)N1CCc2[nH]nc(C(=O)N3CC=CC3)c2C1,-70.9
16,COC(=O)c1ccc(N2CCN(C(=O)C3CC3)C(C)C2)cc1 (centres undefined),-9.327
17,O=C(O)C(F)(F)F.O=C(O)C(F)(F)F.c1cncc(COCc2nnc3n2CCN(Cc2ccoc2)C3)c1,7.608
18,CC(NC(=O)N(C)Cc1ccsc1)c1nncn1C (centres undefined),-12.05
19,FC(F)(F)c1cc(N2CCc3ncnc(NC4CC4)c3CC2)ncn1,-22.18
20,CC(C)OC(=O)N1CCCC2(CCC(=O)N(CCc3c[nH]cn3)C2)C1 (centres undefined),2.776
21,Cc1ccc(S(=O)(=O)NCc2[nH]ncc2Br)cc1F,-12.16
22,Cc1nnn2c1COC(CNCc1ccccn1)C2.O=C(O)C(F)(F)F (centres undefined),-4.028

row,SMILES,Percent Effect [%]
1,CN1CCC(N(CCc2ccccc2)Cc2noc(C3CC3)n2)CC1,8.424
2,NCCCn1nc(C(F)(F)F)c2c1CCC2,77.67
3,COCCN1C[C@H]2CN(C(=O)c3ccno3)CCN2C1=O,3.514
4,Cc1cccc(C2(C(=O)NCC(C)CN3CCCC3=O)CC2)c1 (centres undefined),-2.528
5,COCCN(CCC#N)S(=O)(=O)c1ccc(F)cc1Cl,-17.33
6,COc1ccc(S(=O)(=O)NCC(C)(O)c2cccs2)cc1Cl (centres undefined),0.9761
7,CC1=C[C@@H](CC#N)[C@H](C(C)C)C[C@H]1CC(=O)N1CCN(CCO)CC1,2.953
8,CCc1ccc(CN2CCN(c3cccc(OC)c3)C(=O)C2)nc1,111.5
9,Cc1cc(NC(=O)N2CCC[C@@H]2CO)nn1-c1cccc(Cl)c1,-10.34
10,CC(=O)NC1CCN(c2ccc(C#N)cc2C(F)(F)F)CC1,29.91
11,CCS(=O)(=O)N1CCc2cc(C(=O)NC)c(NCC(C)C)nc2CC1,-9.983
12,CCc1nnc2n1CCN(Cc1csc(NC(C)=O)n1)C2,125.2
13,CCC(C)NC(=O)CCc1ccnc2ccccc12 (centres undefined),0.4358
14,Cc1cccc(N2CCN(CCCNC(=O)c3nccn3C)CC2)c1,29.8
15,CCOc1ccc(NC(=O)Nc2cnc(N3CCOCC3)nc2)cc1,2.27
16,Cc1ccc(N2CCCC3(CCN(C(=O)CC(F)(F)F)C3)C2)nn1 (centres undefined),-9.607
17,CC1COc2ccccc2N1C(=O)c1ccnc(-n2cncn2)c1 (centres undefined),-16.23
18,N#CCC(=O)NCc1nnc2n1CCN(Cc1cccs1)C2,6.584
19,COCCC(=O)N1CCC(c2noc3nc(C)cc(C(F)(F)F)c23)CC1,3.825
20,Cc1cc(-c2ccc(C(=O)O)cc2)nc(C2CCCN(C(C)C)C2)n1 (centres undefined),2.794
